Screening data deposited in PubChem BioAssay by several laboratories.
NOD2 RIPK2 PPI: NOD2-RIPK2 protein interaction inhibition; inhibition, % at 4.98 µM; 360,000 tested, 0.38% active; O43353; CHO BLA complementation NOD2-RIPK2, CCF4 ratio; in the data active = inhibition above about 21%;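 also: 0% = vehicle only and 100% = reference blocker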
TLR4 MyD88 comp: TLR4-MyD88 interaction inhibition in cells. HeLa CL3-4 TLR4/MyD88 BLA complementation, FRET ratio. O00206+Q99836. 200,000 tested, 0.18% active. inhibition, % at 8.4 µM. AID 861; in the data active = inhibition above about 25%;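 also: 0% = vehicle and 100% = reference inhibitor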
TLR9-MyD88 inh: blocks human TLR9 binding to MyD88; Q9NR96+Q99836; CHO BLA complementation TLR9-MyD88, CCF4 FRET ratio; inhibition, % at 4.98 µM; 340,000 tested, 0.21% active;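 active = inhibition above the mean over all tested compounds plus 3 SD, cut at about 21% in these data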;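 also: 0% = DMSO only wells and 100% = clavulanate BLA inhibitor control wells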
NPR1 activator: GC-A (human) enzyme activation | P16066 | HEK293 GC-A cells, cGMP TR-FRET, EC30 ANP; 0% at EC30 ANP, 100% saturating ANP | 370,000 tested, 0.14% active | activation, % at 10 µM; in the data active = activation above about 40%
Neddylation inh: blocks human cullin neddylation; P61081+Q13564; TR-FRET cullin neddylation, biochemical; inhibition, % at 25 µM; 360,000 tested, 0.58% active; AID 651699; in the data active = inhibition above about 36%
GC-B act: GC-B (human) receptor activation; P20594; HEK293-GC-B cells, CNP EC30, cGMP TR-FRET; 0% at EC30 CNP, 100% saturating CNP; activation, % at 10 µM; 370,000 tested, 0.11% active;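 active = activation at 10 µM reaching about 35% in either raw or pattern-adjusted values, limit read from the data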
NOD2-RIPK2 conf: NOD2-RIPK2 interaction inhibition confirmed. shares compounds with NOD2 RIPK2 PPI. CHO cells, NOD2-RIPK2 BLA complementation, CCF4 FRET. inhibition, % at 4.98 µM. 1,200 tested, 70% active;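 active = mean inhibition across replicates above a set limit taken from the earlier primary screen, cut at about 21% in these data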;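 also: 0% = DMSO-only wells and the high end = clavulanate BLA-blocked wells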
NOD2 BLA counter: NOD2-RIPK2 counterscreen BLA reporter activity. 1,200 tested, 57% active. shares compounds with NOD2 RIPK2 PPI. inhibition, % at 4.98 µM. CHO BLA reporter, CCF4 FRET ratio;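 active = mean inhibition above the low-control mean inhibition plus three low-control SD, cut at about 11% in these data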;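 also: 0% = DMSO only wells and 100% = clavulanate high control wells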
The depositor's hits bear a star; / = no result shown. Hits are enriched below; roughly 1.2% of the tested compounds scored in any of these assays.

SMILES | NOD2 RIPK2 PPI | TLR4 MyD88 comp | TLR9-MyD88 inh | NPR1 activator | Neddylation inh | GC-B act | NOD2-RIPK2 conf | NOD2 BLA counter
CC(=O)Nc1c(Cl)cnn(-c2ccccc2)c1=O | 21.5* | / | / | 8.2 | -5.7 | -0.9 | 7.4 | -3.6
Cc1nc2c(=O)n(C)c(=O)n(C)c2nc1Cl | 23.9* | 20.6 | 17.1 | 5.7 | 4.5 | -5.4 | 30.1* | -8.2
COc1ccc2c(c1)CC(C1(O)C(=O)Nc3ccccc31)C2=O (configuration not stated) | -4.5 | 4.2 | -2.0 | -35.2 | -7.6 | -17.5 | / | /
Cc1ccc(C2C=C(c3ccccc3OC(F)F)Nc3ncnn32)cc1 (configuration not stated) | 29.9* | 17.3 | 16.4 | 14.2 | / | -2.3 | 26.6* | 30.6*
CC(=O)c1ccc(S(=O)(=O)N(CCCO)Cc2cc3cc4c(cc3[nH]c2=O)OCCO4)cc1 | -8.0 | / | -4.6 | -2.0 | 1.9 | 2.2 | / | /
O=C(NCCO)c1ccc(CSc2nc3ccccc3[nH]2)cc1 | -2.5 | -2.4 | 1.8 | -2.1 | 1.9 | 3.0 | / | /
CN(C)CCC(=O)C(Cc1ccccc1)c1ccccc1 (configuration not stated) | 34.6* | / | 2.7 | -34.7 | 2.2 | -15.7 | 28.4* | 1.7
CC1=C[C@]2(C[N+](Cc3ccccc3)=C(N)N2)n2c(=O)n(-c3ccccc3)c(=O)n2C1 | / | / | / | -2.0 | / | 2.5 | / | /
COC(=O)C12C=C3CC(C)=C3C(=O)N1Cc1[nH]c3ccccc3c1C2 (configuration not stated) | / | / | / | -1.9 | / | 13.5 | / | /
O=C1/C(=C/c2ccccc2)CN(C(=O)CCN2CCOCC2)C/C1=C\c1ccccc1 | 27.5* | / | 7.3 | 3.5 | 3.4 | -2.7 | 30.6* | 2.0
O=C(CSc1nccn1Cc1ccc(F)cc1)NC1CCCCC1 | -2.3 | / | 0.6 | -0.9 | 2.4 | 5.7 | / | /
COc1ccc(C)c2sc(NC(=O)c3cccc(N4C(=O)CCC4=O)c3)nc12 | 21.7* | / | -0.9 | 14.3 | / | -2.2 | 2.7 | -1.6
COc1ccc(NC(=O)C(c2ccc(OC)cc2)n2c(=O)c(-c3cc4ccccc4[nH]3)nc3ccccc32)cc1 (configuration not stated) | 44.0* | / | / | 3.1 | / | 2.6 | 40.3* | 66.1*
CC(=O)c1sc2nc(-c3cccs3)ccc2c1N | -1.1 | 5.5 | 4.7 | -1.3 | 20.6 | -2.1 | / | /
COc1ccc(-c2cc(-c3cccs3)nc3sc(C#N)c(N)c23)cc1 | 44.7* | 17.1 | 13.4 | 9.7 | 17.9 | -1.2 | 51.4* | 68.6*
CCn1c(/C=C/c2ccccc2)nc2ccccc21 | -4.8 | 5.6 | 7.3 | -5.0 | / | -7.9 | / | /
COC(=O)/C(C#N)=C/c1ccc(-c2ccc(S(N)(=O)=O)cc2)o1 | -19.4 | / | -6.6 | -3.1 | -26.0 | -9.1 | / | /
CCN(CC)C(=O)c1oc(=O)c2ccccc2c1-c1ccc(C)cc1 | / | / | / | -7.0 | / | -18.6 | / | /
O=C(Nc1sc2c(c1-c1nc3ccccc3s1)CCNC2)C(F)F | / | / | / | 6.9 | / | -1.4 | / | /
CC1C=CC(C)C(C(=O)c2ccccc2)C1C(=O)c1ccccc1 (configuration not stated) | 29.6* | / | 3.3 | -6.6 | -0.8 | -6.8 | -7.2 | 0.3
CC(C)(C)c1ccc(CC(=O)N2CCC2(C)C(=O)NS(=O)(=O)c2ccccc2Cl)cc1 (configuration not stated) | 1.6 | / | / | -1.2 | -2.5 | 3.1 | / | /
O=Cc1cn(-c2ccccc2)nc1-c1ccccc1 | 2.1 | / | 0.0 | 2.9 | -4.0 | 0.4 | / | /
COc1ccc(/C=C2/CCC(CN3CCOCC3)C2=O)cc1 (configuration not stated) | 33.9* | / | -6.2 | -25.9 | -5.7 | -10.2 | 91.8* | 18.5*
COC(=O)[C@]12C[C@H](CC(=O)NCC34CC5CC(CC(C5)C3)C4)C(=O)N(CCC3=CCCCC3)C1=C[C@H](C1CCCC1)O[C@@H]2C | / | / | / | 0.4 | / | -4.3 | / | /
O=[N+]([O-])c1ccc(-c2cnc(SC(c3ccccc3)c3ccccc3)[nH]2)cc1 | 44.1* | 9.3 | 13.8 | -0.1 | -7.5 | -1.1 | 18.9 | 26.4*
SMILES | NOD2 RIPK2 PPI | TLR4 MyD88 comp | TLR9-MyD88 inh | NPR1 activator | Neddylation inh | GC-B act | NOD2-RIPK2 conf | NOD2 BLA counter
C[C@H]1C2CC(OC(=O)Nc3cccc(Cl)c3)C(C2)[C@H]2CCCCN21 (some centres not stated) | / | / | / | -1.3 | / | -2.6 | / | /
Cc1cc(C(=O)OCC(=O)NC2CCCCC2C)c2ccccc2n1 (configuration not stated) | -8.2 | / | -6.9 | -0.2 | -10.5 | 2.3 | / | /
C=C1CC2(OC1=O)c1ccccc1CCc1ccccc12 | 83.8* | / | 15.6 | -33.3 | 0.6 | -12.3 | 89.6* | 25.2*
COc1ccc(C2CC(c3c(O)cc(C)oc3=O)=NCCS2)c(OC)c1 (configuration not stated) | 22.7* | 10.0 | 15.5 | / | 3.9 | / | 15.5 | 3.5
COc1ccc(CCC[C@H](CCC(=O)N(c2ccccc2)c2ccccc2)CCc2ccccc2)cc1 | / | / | / | 1.6 | / | 9.6 | / | /
Cc1c(C(=O)OCC(=O)c2ccc3c(c2)OCCO3)oc2ccccc12 | 25.8* | -0.2 | -0.1 | -1.6 | -67.9 | -4.8 | -3.3 | -2.7
C=CCN(CC#Cc1ccccc1)Cc1ccc(OC)cc1 | / | / | / | -1.6 | / | -5.7 | / | /
COc1ccc(NC(=O)C(c2cc3ccccc3o2)n2c(=O)c(-c3cc4ccccc4[nH]3)nc3ccccc32)cc1 (configuration not stated) | 51.4* | / | / | 5.8 | / | 4.5 | 46.1* | 67.5*
O=c1[nH]c2cc3c(cc2cc1CN(CCCO)Cc1nnnn1Cc1ccc(F)cc1)OCO3 | 26.1* | 2.8 | 8.4 | -3.1 | / | -4.8 | -3.2 | 2.4
S=c1[nH]nc(-c2cc3c(s2)-c2ccccc2CC3)o1 | 30.4* | 15.7 | 11.7 | 25.2 | 31.1 | -1.9 | 25.4* | 38.5*
CC(=O)Nc1ccc(-c2ccnc3c2CC(C)(C(=O)NCc2ccc(N(C)C)cc2)O3)cc1 (configuration not stated) | -3.0 | / | / | 0.1 | 7.7 | 1.2 | / | /
O=C(c1cccc(Oc2ccccc2)c1)N1CCC(Oc2cccnc2)CC1 | / | / | / | 4.5 | / | -3.4 | / | /
COC(=O)CCNC(=O)c1ccc2nc(Cc3ccc(OC)c(OC)c3)oc2c1 | 21.5* | / | 9.2 | -0.6 | -0.6 | -1.7 | -2.9 | 0.3
C[C@H](NC(=O)N1CCn2c1nc1ccccc12)C(=O)N1CCCCC1 | 21.1* | / | 0.9 | -0.7 | 4.0 | -3.4 | -8.4 | -1.1
COc1ccc(C(C)=O)cc1CSc1nc2ccccc2c(=O)n1-c1ccccc1C | 24.0* | 11.0 | -3.1 | 2.4 | -53.5 | 0.0 | -1.6 | -2.5
CC(=O)Oc1ccc2cc(-c3cccnc3)c(=O)oc2c1 | 30.5* | / | 8.6 | 3.7 | 21.0 | 0.2 | 29.6* | 44.6*
CC1C(=O)Nc2ccc(S(=O)(=O)N3CCCCCC3)cc21 (configuration not stated) | -4.0 | / | 0.4 | 1.3 | -15.6 | -3.4 | / | /
